Test results reported in PubChem BioAssay (NCI).
About 83,000 compounds went through this panel and 20% of them were active in at least one assay; those are over-represented in the sample as a whole.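 Step 1: grow cells in 96-well plates. Step 2: add test compound at a single concentration. Step 3: incubate 48 h. Step 4: record percent growth.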 Unmarked numbers belong to inactive results. The source made the active and inactive calls. How the source made its calls: active means growth percent below 10; inactive means the rest.

Test system: TK-10 renal
Assay: NCI-60 one-dose screen, 48 h (100 = growth as untreated, 0 = no growth, -100 = all killed)
Settings: 10 µM unless noted

Compound | growth
NC(=O)CNc1ccc([As]=[As]c2ccc(NCC(N)=O)cc2)cc1 (centres undefined) | 58.1%
C/C(=C\c1ccn(-c2ccc(N)cc2)n1)[C@@H]1C[C@@H]2O[C@]2(C)CCC[C@H](C)[C@H](O)[C@@H](C)C(=O)C(C)(C)[C@@H](O)CC(=O)O1 | 54.6%
CC1(C)N=C(N)N=C(N)N1c1ccc(OCCCNC(=O)Nc2ccc(S(=O)(=O)F)cc2)c(Cl)c1 | 33.3%
c1ccc(COc2ccc3[nH]cc(CCN(Cc4ccccc4)Cc4ccccc4)c3c2)cc1 | 109%
O=[As](O)(O)c1ccccc1[As](=O)(O)O | 119%
C1CCC([PH+](C2CCCCC2)C2CCCCC2[PH+](C2CCCCC2)C2CCCCC2)CC1.[Au].[CH-]1CCCCC1CC1CCCC[N-]1 (centres undefined) | -43.4% (active)
CCCC(=O)O[C@@H]1C[C@H]2C[C@@H](O[C@@H]3O[C@@H](C)[C@@H](O)[C@@H](O)[C@H]3OC)C[C@@H](C[C@@H](C)/C=C/C=C\C[C@@H]3O[C@@H](C[C@@H]3C)[C@@H](O)C[C@H]3C[C@@]1(O)C(=O)O3)O2 | 29%
CC[S][Hg][Cl] | 115%
COc1cccc2c1c(C(=O)c1ccco1)cn2Cc1ccc(F)cc1 | 143%
CC(=O)c1ccc(C(=O)NCC2CCC3(CC2)OOC2(CCCCC2)OO3)cc1 | 86.3%
O=C(N/N=C/c1ccc(N(CCCl)CCCl)cc1)c1cccc2ccccc12 | 87.7%
O=C(CCCCCNC1=CC(=O)c2ccccc2C1=O)NCCC[Te]c1ccccc1 | -14.8% (active)
N#CC1(c2ccccc2)CCN(Cc2ccccc2)CC1 | 88.4%
O=P1(NCCCl)OCCCN1CCCl (centres undefined) | 97.7%
O=C(CC1(O)C(=O)Nc2ccc(Br)cc21)c1ccc(C(=O)NCC2CCC3(CC2)OOC2(CCCCC2)OO3)cc1 (centres undefined) | 72.5%
Cc1ccc(Nc2nc3c(s2)C2=CC[C@@H]4[C@H](CC[C@]5(C)C(=O)CC[C@@H]45)[C@@]2(C)CC3)cc1 | 53.5%
C=C1C[C@](OC)([C@H](O)C(=O)N[C@@H](OC)[C@@H]2C[C@@H](O)C(C)(C)[C@@H](C[C@@H](COC)OC)O2)O[C@H](C)[C@@H]1C | -36% (active)

Compound | growth
O=C1C2C(C(=O)[N]1[Hg][c]1cccs1)C1(Cl)C(Cl)=C(Cl)C2(Cl)C1(Cl)Cl (centres undefined) | 49.9%
COc1ccc(/C=C\c2cc(OC)c(OC)c(OC)c2)cc1NC(=O)/C=C/c1ccc(OC)c(OC)c1 | 91%
O=C(O)c1c(Cl)n(Cc2ccc(O)cc2)c2ccc(O)cc12 | 137%
CC(=O)OCc1cc[c]([Hg][Cl])o1 | 127%
COC(=O)[C@@H](C)C[C@H](Cc1ccccc1)NC(=O)c1csc([C@@H](C[C@H](C(C)C)N(C)C(=O)[C@@H](NC(=O)CN(C)C)C2CC2)OC(C)=O)n1 | 45.5%
CC(=O)Nc1nc2c(s1)CC[C@@]1(C)C2=CC[C@H]2[C@@H]3CC[C@H](O)[C@@]3(C)CC[C@@H]21 | 91.1%
COc1ccc(/C(C)=C(\c2ccc(OCCN3CCOCC3)cc2)c2ccc(OC(=O)Cc3ccccc3)cc2)cc1 | 108%
O=C(O)C(O)C(O)C1[O][Sb]([c]2ccc([N+](=O)[O-])cc2)[O]C1CO (centres undefined) | 98.4%
Fc1c[c-]c(-c2ccccn2)c(F)c1.[CH3-].[Pt+2].c1ccc([PH+](c2ccccc2)c2ccccn2)cc1 | -1.18% (active)
CCCCCCCCOC(=O)CCN1CC1 | 127%
O=C1N[C@@H]2[C@@H](O)[C@@H](O)[C@H](O)C[C@H]2c2cc3c(c(O)c21)OCO3 | -12.6% (active)
O=P(Oc1ccc(Cl)cc1)(N1CC1)N1CC1 | 104%
O=C1CC2(CC3(Cl)C(Cl)=C(Cl)C2(Cl)C3(Cl)Cl)C(=O)O1 (centres undefined) | 98.7%
COc1ccc(/C=C/c2cc(OC)c(OC)c(OC)c2)cc1NC(=O)/C=C/c1ccc(F)cc1 | 88.4%
Nc1cc2nc3ccccc3nc2cc1N | 110%
CN[C@@]1(c2ccccc2Cl)CCCC[C@@H]1NCC1CCCO1 (some centres undefined) | 102%
COc1cc2c(cc1OCCCn1c(-c3ccccn3)nc3ccccc31)N=C[C@@H]1CCCN1C2=O | -20.8% (active)
